Assay outcomes from PubChem BioAssay.
CYP2C19 inh = inhibitors of human CYP2C19 | CYP2C19 Supersomes, luciferin-H EGE luminescence, 30 min | P33261 | hit rate 21% among 96,000 | inhibition, % at 5 µM;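 active = CYP2C19 inhibition above a set limit at 5 µM in the primary screen, cut at about 50% in these data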;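 note: plate controls were negative control wells for no effect and 2.5 mM tranylcypromine positive control for full effect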
Target sequence (P33261 whole entry, looked up): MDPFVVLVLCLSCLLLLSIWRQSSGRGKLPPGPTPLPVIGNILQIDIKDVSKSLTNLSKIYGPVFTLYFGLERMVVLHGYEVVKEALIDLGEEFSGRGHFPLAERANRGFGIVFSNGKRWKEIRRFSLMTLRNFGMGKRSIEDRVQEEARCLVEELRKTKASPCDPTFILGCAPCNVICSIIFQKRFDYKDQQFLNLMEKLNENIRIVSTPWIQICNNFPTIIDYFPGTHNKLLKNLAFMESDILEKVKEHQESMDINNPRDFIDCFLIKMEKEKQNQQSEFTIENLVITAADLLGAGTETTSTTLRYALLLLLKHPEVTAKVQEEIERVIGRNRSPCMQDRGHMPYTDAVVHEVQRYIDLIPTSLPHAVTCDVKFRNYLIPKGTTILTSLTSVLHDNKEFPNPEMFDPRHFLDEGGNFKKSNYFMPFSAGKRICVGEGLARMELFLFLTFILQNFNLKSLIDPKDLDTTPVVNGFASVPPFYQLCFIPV
Cav32 inh = blocks human Cav3.2 T-type calcium channel | B-score at 10 µM | AID 449739 | Cav3.2-expressing cells, Fluo-4 calcium fluorescence FDSS; stronger effect = lower value | O95180 | hit rate 4% among 100,000;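 active = single-dose well whose peak fluorescence ratio is a statistical outlier from its plate by either plate-standardised score or position-corrected B-score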
CYP2C9 act = CYP2C9 (human) activation. P11712. recombinant CYP2C9, luciferin-H conversion, luminescence; stronger effect = higher value; factor 1 = untreated enzyme, 0 = blocked. activation factor at 5 µM. hit rate 1.4% among 96,000. AID 1024;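 active = activation factor of 2 or more for CYP2C9 at a 5 µM dose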;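 note: 0 = sulfaphenazole-blocked wells and 1 = vehicle-only wells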
CYP2C19 activ = activators of human cytochrome P450 2C19 | recombinant CYP2C19, luciferin-H EGE luminescence; stronger effect = higher value; 0 = fully inhibited enzyme, 1 = untreated enzyme | activation factor at 5 µM | 96,000 tested, under 10 active | AID 1025;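 active = activation factor of at least 2 at 5 µM in the primary screen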;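 note: 0 = wells with 2.5 mM tranylcypromine and 1 = vehicle-only wells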
CYP2C9 inhib = inhibitors of human CYP2C9; CYP2C9 Supersomes, luciferin-H conversion, luminescence; inhibition, % at 5 µM; P11712; hit rate 20% among 96,000;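 active = blocking of liver enzyme CYP2C9 beyond about 50% at 5 µM, limit read from the data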
The depositor's hits bear a star. Most compounds without a hit are left out; they make up all but 27% or so of the library.

What do the screens show for `COc1ccc(-c2nnc3sc(-c4ccco4)nn23)cc1OC`?
CYP2C19 inh: 12; Cav32 inh: 0.85; CYP2C9 act: 0.9; CYP2C19 activ: 0.9; CYP2C9 inhib: 11

What do the screens show for `CS(=O)(=O)N(CC(=O)N1CCc2ccccc2C1)Cc1ccc(Cl)cc1`?
CYP2C19 inh: 88*; Cav32 inh: -2.7; CYP2C9 act: 0.2; CYP2C19 activ: 0.1; CYP2C9 inhib: 85*

How did Cc1cccc(CN2C[C@]34CC[C@@H](C[C@@H]3S2(=O)=O)O4)c1 do in these assays?
Cav32 inh: 1.4

What do the screens show for `CCOC(=O)C1CCN(c2nc3ccccc3nc2C(C#N)C(=O)OC(C)COC)CC1` (configuration not stated)?
CYP2C19 inh: 61*; Cav32 inh: -4.4*; CYP2C9 act: 0.4; CYP2C19 activ: 0.4; CYP2C9 inhib: 63*

What do the screens show for `COc1cccc(Nc2nnc(SCC(=O)N(CC(C)C)CC(C)C)s2)c1`?
CYP2C19 inh: 32; Cav32 inh: -7.2*; CYP2C9 act: 0.6; CYP2C19 activ: 0.7; CYP2C9 inhib: 37

How did CCO[C@H]1OC(C(=O)N2CCN(Cc3ccc4c(c3)OCO4)CC2)=C[C@@H](c2ccc(Br)cc2)[C@@H]1CCCO do in these assays?
Cav32 inh: -0.73

What do the screens show for `Cc1cc(=O)oc2cc(OCc3cc4c(cc3Cl)OCO4)ccc12`?
CYP2C19 inh: 15; Cav32 inh: -1.4; CYP2C9 act: 0.7; CYP2C19 activ: 0.9; CYP2C9 inhib: 30

Results for CC(C)(C)OC(=O)N1CCOCCOCCN(C(=O)OC(C)(C)C)CCOCCOCC1 ?
CYP2C19 inh: -2; Cav32 inh: 1.3; CYP2C9 act: 1; CYP2C19 activ: 1; CYP2C9 inhib: 0

Results for CC(C)COC(=O)C1[C@H]2C(=O)N(Cc3cccs3)C[C@]23C=C[C@H]1O3 (some centres not stated) ?
CYP2C19 inh: 41; Cav32 inh: -0.68; CYP2C9 act: 1; CYP2C19 activ: 0.6; CYP2C9 inhib: -3

How did O=C(NCc1ccccn1)C1CCN(Cc2cnn(-c3ccccc3)c2-n2cccc2)CC1 do in these assays?
CYP2C19 inh: 15; Cav32 inh: 1.2; CYP2C9 act: 1.2; CYP2C19 activ: 0.8; CYP2C9 inhib: -19

Results for CCOC(=O)c1[nH]c(CSc2nnc(-c3ccncc3)n2CCOC)c(C(=O)OCC)c1C ?
CYP2C19 inh: 65*; Cav32 inh: 0.021; CYP2C9 act: 0.1; CYP2C19 activ: 0.3; CYP2C9 inhib: 94*

Results for COc1cccc(C2=NOC(C(=O)NCc3ccc(F)cc3)C2)c1 (configuration not stated) ?
CYP2C19 inh: 44; CYP2C9 act: 1.3; CYP2C19 activ: 0.6; CYP2C9 inhib: -30

How did Cc1ccc(N2CN=C(c3ccccc3)NC2=S)cc1 do in these assays?
CYP2C19 inh: 99*; Cav32 inh: -0.46; CYP2C9 act: 0.2; CYP2C19 activ: 0; CYP2C9 inhib: 76*

What do the screens show for `CCCN(CC(=O)Nc1c(C)cccc1CC)C(=O)SCC`?
CYP2C19 inh: 60*; Cav32 inh: -0.92; CYP2C9 act: 0.8; CYP2C19 activ: 0.4; CYP2C9 inhib: 22

What do the screens show for `Cc1ccc(C(=O)N2CCN(c3ccc([N+](=O)[O-])c(NCc4ccco4)c3)CC2)cc1`?
CYP2C19 inh: 46; Cav32 inh: -1.2; CYP2C9 act: 0.3; CYP2C19 activ: 0.5; CYP2C9 inhib: 74*

Results for CC(C)CCN(C)C1CCN(C(=O)Nc2c(F)cccc2F)CC1 ?
CYP2C19 inh: 2; Cav32 inh: -1.3; CYP2C9 act: 1; CYP2C19 activ: 1; CYP2C9 inhib: 3

How did O=C(NC1(C(F)(F)F)NC(=O)N(c2ccc(F)c(Cl)c2)C1=O)c1ccncc1 (configuration not stated) do in these assays?
CYP2C19 inh: 82*; Cav32 inh: 0.67; CYP2C9 act: 0; CYP2C19 activ: 0.2; CYP2C9 inhib: 98*

What do the screens show for `Cc1nc2ccc(S(=O)(=O)NC(C(=O)N3CCC(C)CC3)C(C)C)cc2s1` (configuration not stated)?
CYP2C19 inh: 13; Cav32 inh: 0.37; CYP2C9 act: 0.7; CYP2C19 activ: 0.9; CYP2C9 inhib: 29

Results for COc1ccc(C2C=C(c3ccccc3)Nc3nnnn32)cc1 (configuration not stated) ?
CYP2C19 inh: 90*; Cav32 inh: -0.13; CYP2C9 act: 0.3; CYP2C19 activ: 0.1; CYP2C9 inhib: 74*

What do the screens show for `Cc1cc(NC(=O)CS(=O)(=O)c2cn(Cc3ccc(F)cc3)c3ccccc23)no1`?
CYP2C19 inh: 18; Cav32 inh: -0.18; CYP2C9 act: 0.5; CYP2C19 activ: 0.8; CYP2C9 inhib: 48

What do the screens show for `COc1cc2c(cc1OC)CN(C(=O)c1ccc(OC)c(S(=O)(=O)N3CCOCC3)c1)CC2`?
CYP2C19 inh: 7; Cav32 inh: 1.6; CYP2C9 act: 0.8; CYP2C19 activ: 0.9; CYP2C9 inhib: 21

What do the screens show for `O=C(CSc1cccc2cccnc12)N1CCCC1`?
CYP2C19 inh: 22; Cav32 inh: 0.37; CYP2C9 act: 1.3; CYP2C19 activ: 0.8; CYP2C9 inhib: -27

Results for COc1cc2c(cc1NC(=O)COC(=O)C1CC(=O)N(Cc3ccco3)C1)oc1ccccc12 (configuration not stated) ?
CYP2C19 inh: 26; Cav32 inh: 0.46; CYP2C9 act: 0.4; CYP2C19 activ: 0.7; CYP2C9 inhib: 59*

What do the screens show for `O=C(NCc1ccc2c(c1)OCO2)c1cc2n(n1)C(C(F)(F)F)CC(c1ccc3c(c1)OCO3)N2` (configuration not stated)?
CYP2C19 inh: -17; CYP2C9 act: 1.1; CYP2C19 activ: 1.2; CYP2C9 inhib: -8

Results for O=C(CN(Cc1ccccc1)S(=O)(=O)c1ccccc1)N/N=C/c1ccc2c(c1)OCO2 ?
CYP2C19 inh: 53*; Cav32 inh: -4.2*; CYP2C9 act: 0.3; CYP2C19 activ: 0.5; CYP2C9 inhib: 74*

Results for Cc1ccc(-c2cc(-c3cccc(F)c3)n[nH]2)c(O)c1 ?
CYP2C19 inh: 26; Cav32 inh: 0.017; CYP2C9 act: 0.3; CYP2C19 activ: 0.7; CYP2C9 inhib: 70*

How did N#CC1(C#N)C2=C(CCCC2)NC(c2ccccc2)C1(C#N)C#N (configuration not stated) do in these assays?
CYP2C19 inh: 15; Cav32 inh: -1.3; CYP2C9 act: 0.6; CYP2C19 activ: 0.9; CYP2C9 inhib: 40

What do the screens show for `COc1cc2c(cc1OC)CN(Cc1ccc(C)s1)CC2`?
CYP2C19 inh: 86*; Cav32 inh: 0.064; CYP2C9 act: 0.7; CYP2C19 activ: 0.1; CYP2C9 inhib: 33

How did O=C(NCC(c1cccs1)N1CCOCC1)c1ccc(Cl)s1 (configuration not stated) do in these assays?
CYP2C19 inh: 72*; Cav32 inh: 1.6; CYP2C9 act: 0.5; CYP2C19 activ: 0.3; CYP2C9 inhib: 54*

What do the screens show for `Cc1ccc(-c2nn3c(C)nnc3s2)cc1NC(=O)c1cccnc1`?
CYP2C19 inh: 50*; Cav32 inh: 1.2; CYP2C9 act: 0.4; CYP2C19 activ: 0.5; CYP2C9 inhib: 60*

How did Cc1ccc(-c2csc3n[nH]c(=S)n23)cc1 do in these assays?
CYP2C19 inh: 7; Cav32 inh: -4; CYP2C9 act: 0.8; CYP2C19 activ: 0.9; CYP2C9 inhib: 17

Results for CCCCn1c(=O)n(CC(=O)Nc2c(CC)cccc2CC)c(=O)c2c1nc(CO)n2CCC ?
CYP2C19 inh: -5; Cav32 inh: -0.2; CYP2C9 act: 0.8; CYP2C19 activ: 1.1; CYP2C9 inhib: 22

What do the screens show for `O=c1c2ccccc2oc2nc(-c3ccco3)n(Cc3ccccc3)c(=O)c12`?
CYP2C19 inh: 7; Cav32 inh: 0.45; CYP2C9 act: 1; CYP2C19 activ: 0.9; CYP2C9 inhib: 5
